Our source for the z-score values is PubChem BioAssay AID488969 (Vanderbilt High Throughput Screening Facility, 2010).

Over roughly 110,000 compounds, “z-score” has its median near -0.1; the highest 2% begin near 2. Only a selection was taken, and the highest values are over-represented in it overall. Activity calls are given as the source filed them.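 Rule for the calls: active = z-score in the third read window above 3 or below -3; inactive = the rest.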

Metabotropic glutamate receptor 8 (Rattus norvegicus), sequence (P70579 whole entry, looked up): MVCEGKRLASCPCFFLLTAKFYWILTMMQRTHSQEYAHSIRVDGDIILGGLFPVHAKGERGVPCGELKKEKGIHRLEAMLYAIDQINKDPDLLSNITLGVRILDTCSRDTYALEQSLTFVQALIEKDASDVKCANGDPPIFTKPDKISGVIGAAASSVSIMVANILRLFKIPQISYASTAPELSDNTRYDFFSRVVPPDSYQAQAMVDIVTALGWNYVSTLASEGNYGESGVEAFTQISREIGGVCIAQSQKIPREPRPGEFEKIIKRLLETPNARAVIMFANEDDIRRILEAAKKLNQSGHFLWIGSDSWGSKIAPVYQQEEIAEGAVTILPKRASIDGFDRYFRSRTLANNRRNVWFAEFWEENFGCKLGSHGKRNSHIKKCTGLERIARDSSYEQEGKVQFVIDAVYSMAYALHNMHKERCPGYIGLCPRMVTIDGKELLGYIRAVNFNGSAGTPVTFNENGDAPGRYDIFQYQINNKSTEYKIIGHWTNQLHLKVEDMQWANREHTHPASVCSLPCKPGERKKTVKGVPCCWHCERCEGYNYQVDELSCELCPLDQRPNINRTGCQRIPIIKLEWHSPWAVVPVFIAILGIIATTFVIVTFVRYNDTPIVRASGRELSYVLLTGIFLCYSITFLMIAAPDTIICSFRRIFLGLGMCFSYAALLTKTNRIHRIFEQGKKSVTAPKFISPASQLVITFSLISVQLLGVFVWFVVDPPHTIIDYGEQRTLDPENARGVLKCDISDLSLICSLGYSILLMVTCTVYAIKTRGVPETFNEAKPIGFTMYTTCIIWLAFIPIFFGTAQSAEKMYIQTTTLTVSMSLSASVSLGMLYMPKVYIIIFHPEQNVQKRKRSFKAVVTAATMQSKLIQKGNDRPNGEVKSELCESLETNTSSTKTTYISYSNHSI

The assay concerns the target Metabotropic glutamate receptor 8 (Rattus norvegicus) (UniProt P70579). In words: rat mGluR8 modulators via GIRK flux, primary screen, cell-based, thallium flux, HTS (AID 488969). The following applies: HEK293 rat mGluR8, GIRK (G protein-gated inwardly rectifying potassium channel) thallium flux, FluoZin2; at 10 µM; stronger effect = higher value; submaximal glutamate (EC20) added with thallium.
The molecule `Cc1cccc(C(=O)Oc2csc(=S)n2C(=O)c2cccc(C)c2)c1` registered a z-score of 0.282. Turning to `CCn1c(SCC(=O)NC2CCCCC2C)nnc1-c1ccc(OC)cc1` (stereo not drawn), the z-score was determined as 0.074. In turn, `CCOC(=O)Cc1c(C)nc2cc(-c3ccc(C)cc3)[nH]n2c1=O` came in with a z-score of 0.0804. As for `CCC(C)N(C)Cc1cccc(C2(O)CCN(S(=O)(=O)c3ccc(F)cc3)CC2)c1` (stereo not drawn), the figure is -0.276. Molecule `O=C(/C=C/c1ccc(F)cc1)c1ccccc1Br` returned a z-score of -0.272. In turn, `Cc1noc(/C=C/N(C)C)c1S(=O)(=O)N1CCCC(C(=O)NCc2ccc(Cl)cc2)C1` (stereo not drawn) gave a z-score of -0.29.

In turn, `Cc1cc2c(nn1)CCc1nonc1-2` yielded a z-score of 0.0142.

As for `CCOC(=O)c1c(CN2CCN(CCO)CC2)n(C)c2cc(Br)c(OC)cc12`, the z-score was 0.864. In the case of `CCOc1ccc(CC(=O)Nc2c(C(N)=O)oc3ccc(Br)cc23)cc1OCC` it was -0.0702; in that of `S=C(NCc1ccc(Cl)cc1Cl)Nc1ccccc1`, 3.34 (active). On to `O=C(NCCCN1CCOCC1)c1ccc(CS(=O)(=O)c2ccc(Br)cc2)o1`, for which the z-score was determined as -0.0398.

In the case of `O=[N+]([O-])c1ccc2c(c1)C(N1CCOCC1)/C(=C/COc1ccc3ccccc3c1Br)O2` (stereo not drawn), the z-score was -0.0823. Regarding `Cc1[nH]c2ccccc2c1C(=O)COC(=O)C1CC(=O)N(Cc2ccccc2)C1` (stereo not drawn), the z-score came out at -0.363. In the case of `CCOc1ccc(C(=O)CC(=O)C(=O)NCCc2ccc(OC)c(OC)c2)cc1` it was -0.0424; in that of `CC1CN(C(=O)CSc2nc(-c3ccc(F)cc3)cs2)CC(C)O1` (stereo not drawn), -0.898; in that of `CCOc1ccc(/C=C2\SC(=O)N(CCNC(=O)C3COc4ccccc4O3)C2=O)cc1OC` (stereo not drawn), -0.337.

On to `O=C(OCC#CCSc1nnc(-c2ccncc2)o1)c1sc2ccccc2c1Cl`, for which the z-score turned out to be 2.87. For the molecule `CCCCOc1ccc(C(=O)N/C(=C\c2cccc([N+](=O)[O-])c2)C(=O)OC(C)C)cc1`, the z-score is 0.536. For `Cc1cccc(NC(=S)N/C(=N/S(=O)(=O)c2ccccc2)c2ccccc2)c1`, the z-score stood at 1.97.

On to `CCOC(=O)N1CCN(C(=O)c2ccc3c(=O)n(Cc4ccc(OC)cc4)c(=S)[nH]c3c2)CC1`, for which the z-score is -0.232.

On to `Cc1ccccc1NC(=S)NC(=O)c1cc(-c2ccccc2)nc2ccccc12`, for which the z-score is 7.41 (active). Turning to `O=C(c1ccco1)N1CCCN(C(=O)c2ccco2)CC1`, the z-score is -0.354. For `CCCCNC(=S)NC(=O)c1ccc(Cl)cc1Cl`, the z-score is 3.01 (active).

For `COc1ccc(C2C(C(=O)c3ccco3)=C(O)C(=O)N2CCOCCO)cc1OC` (stereo not drawn), the z-score is -0.0423. In the case of `N#CCCn1c(SCC(=O)NCC2CCCO2)nc2ccccc21` (stereo not drawn), the z-score was -0.368. On to `O=C(Nc1cccc2ncccc12)c1ccc(-c2ccc(Br)cc2)o1`, for which the z-score is -0.163. The molecule `CCCCCCOC(=O)/C=C/c1c(C)[nH]c(=O)[nH]c1=O` gave a z-score of -0.139. For the molecule `CCn1c(-c2cc3ccccc3cc2O)n[nH]c1=S`, the z-score amounted to 2.62. As for `O=C(CCNC(=O)Cn1ccc2ccccc2c1=O)NCCc1ccccc1Cl`, the figure is -0.0359; as for `Cc1sc(NC(=O)c2cc(-c3ccc(Cl)cc3)nc3ccccc23)c(C(N)=O)c1C`, -0.126; as for `C#CCOC(=O)C(NC(=O)c1ccccc1)=C1CCCCC1`, -0.603. For `CCc1nnc(NC(=O)c2cc(-c3ccccc3)nn2-c2ccccc2)s1`, the z-score was 0.27.

For the molecule `CCOc1ccc(OCCNC2CCCC2)cc1`, the z-score is 0.0455. `COc1cc(C(=O)NCc2cn3ccsc3n2)cc(OC)c1OC` came in with a z-score of -0.0269. With `Cc1cc(=O)n2[nH]c(C)c(-c3ccccc3)c2n1`, the z-score was -0.675.

`O=C(CSc1nnc(-c2ccc(Br)cc2)n1CCc1ccccc1)NC1CCS(=O)(=O)C1` (stereo not drawn) came in with a z-score of -0.076. In turn, `COc1ccc(OCc2nc(N)nc(Nc3ccc(C)cc3)n2)cc1` came in with a z-score of 0.32. For `O=C(NC(=S)Nc1nc2ccccc2s1)c1cccs1`, the z-score is 11.7 (active). As for `NCCCCCc1nnc(SCc2ccc(Cl)cc2Cl)o1`, the figure is 2.74; as for `CC1CCN(c2ccccc2NC(=S)NC(=O)c2ccc(-c3cccc([N+](=O)[O-])c3)o2)CC1`, 0.191; as for `N#C/C(=C\c1cn(CCOc2ccccc2F)c2ccccc12)C(=O)NCc1cccs1`, -0.0588. As to `Oc1[nH]c2ccccc2c1/C=N/c1nccs1`, the z-score amounted to 2.09.

With `COc1ccc(-n2nnc3c(SCC(=O)Nc4ccc5c(c4)OCCO5)ncnc32)cc1`, the z-score was 0.658. In the case of `Cc1cc(C)c2[nH]c(=S)cc(C)c2c1`, the z-score is 5.14 (active). On to `C/C=C/C=N/Nc1nc(-c2ccc([N+](=O)[O-])cc2)cs1`, for which the z-score came out at -0.273. Regarding `O=C(Oc1ccc(-c2nnco2)cc1)N(c1ccccc1)c1ccccc1`, the z-score is 0.519.

`COc1cc(NC(=O)C2CC2C)c(C(=O)O)cc1OC` (stereo not drawn) registered a z-score of -0.191. As for `COc1ccccc1C1(CCNS(=O)(=O)c2ccc(C)cc2)CCOC(C(C)C)C1` (stereo not drawn), the figure is -0.293; as for `C=C(C)CNC(=S)N/N=C/c1ccc(N2CCOCC2)cc1`, 0.134; as for `COc1ccc(-c2nnc(SC(C)C(=O)NNC(=O)c3ccc(C)cc3)o2)cc1` (stereo not drawn), 2.1.

`CCc1c(C(=O)Nc2nnc(C3CC3)s2)csc1C` returned a z-score of 1.09. With `CN(C)c1cccc(C(=O)Nc2ccc3nc4n(c(=O)c3c2)CCCCC4)c1`, the z-score was -0.303. Molecule `Cc1ccc(N(CC(=O)N2CCOCC2)S(=O)(=O)c2ccccc2)cc1` displayed a z-score of 0.464. In the case of `Cc1ccc(S(=O)(=O)CCc2nc3ccccc3s2)cc1C` it was -0.169; in that of `COc1ccc(NC(=S)Nc2ccc3nc(C)c(C)nc3c2)cc1`, -0.104. In the case of `COc1ccccc1-n1c(CNC(=O)COc2ccccc2)n[nH]c1=S` it was 2.71. As for `C#CCN(C)CC/C=C1\c2ccccc2CSc2ccccc21`, the figure is 1.63; as for `COc1ccc(C(=O)NC(=S)Nc2ccccc2F)cc1`, 0.595.

In turn, `C/C(=N\NC(N)=S)c1ccc(Cl)s1` had a z-score of 2.19.

Regarding `O=C(CCC(=O)c1ccc(F)cc1)Nc1ccccc1Cl`, the z-score is 0.266. Regarding `CCCCn1c(CN(C)Cc2ccccc2)nc2c1c(=O)n(C)c(=O)n2C`, the z-score came out at 0.165. Take `COC(=O)CCSc1cc(NCCOC(C)=O)c([N+](=O)[O-])c2nonc12`: the z-score is -0.0935. In the case of `O=C(Nc1nnc(-c2ccc3c(c2)CCCC3)o1)c1ccc(Cl)cc1Cl` it was 15.6 (active); in that of `O=C(NOC(=O)c1ccccc1Cl)c1cccs1`, -0.383; in that of `Cc1cc(C)cc(NC(=O)CN(C)S(=O)(=O)c2cnc[nH]2)c1`, -0.129.

In turn, `O=C(c1scc2c1CCCC2)N1CCCCC1` displayed a z-score of -0.475. Regarding `O=C(CC12CC3CC(CC(C3)C1)C2)N1CCCC1`, the z-score was -0.327. Molecule `N/C(=N\OC(=O)c1ccc(Br)cc1)c1ccccc1` gave a z-score of -0.37. Molecule `CC(C)n1c(CCC(=O)O)ccc1-c1ccccc1` had a z-score of 2.11.

In the case of `Cc1ccc2cccc(NC(=S)NC(=O)c3c(Br)cnn3C)c2n1`, the z-score was 0.727. Regarding `CCOC(=O)C(CC)n1cnc2c(nnn2-c2ccc(OC)cc2)c1=O` (stereo not drawn), the z-score is 4.43 (active). For the molecule `Cc1cccc(NC(=S)NC(=O)c2cc(-c3ccccc3)nc3ccccc23)c1`, the z-score was 5.14 (active). For `Cc1ccccc1NC(=O)c1cn(-c2ccccc2)nc1-c1ccccc1`, the z-score was 0.316. As for `Cc1ccc(S(=O)(=O)Nc2cccc3cccnc23)cc1`, the figure is -0.731.

Regarding `CCC1CCCCN1C(=O)CSc1nnc(-c2ccco2)o1` (stereo not drawn), the z-score was 11.1 (active). In turn, `CN(C)S(=O)(=O)c1cccc(NC(=O)Cn2cnc3ccccc3c2=O)c1` displayed a z-score of 0.0344. Molecule `Cc1ccc(-c2nn(CCC#N)cc2C=C(C#N)C#N)cc1` came in with a z-score of 0.287. `CC(C)c1ccc2c(c1)C(=O)NC(C)(C)C2` returned a z-score of -0.156. In the case of `Cc1noc(C)c1S(=O)(=O)N1CCC(Cc2ccccc2)CC1` it was 2.68; in that of `COc1ccccc1C(=O)Nc1ccc(S(=O)(=O)N2CCc3ccccc32)cc1`, 0.187.

Regarding `Cc1ccc(NC(=O)CSc2nccn2Cc2ccccc2)cc1C`, the z-score was -0.465. As for `CCOC(=O)c1c(C)[nH]c(C(=O)COC(=O)CNC(=O)c2ccc(Br)cc2)c1C`, the figure is -0.279. Molecule `COc1cc2cnc(Cl)nc2cc1OC` yielded a z-score of -0.182. The molecule `O=C(NCC1CCCO1)C(c1cccs1)N(C(=O)Cn1nnc(-c2cccs2)n1)C1CCCC1` (stereo not drawn) yielded a z-score of -0.378. As for `Cc1noc(/C=C/N(C)C)c1S(=O)(=O)N1CCCC(C(=O)NCCC2=CCCCC2)C1` (stereo not drawn), the figure is -0.237; as for `Cc1ccc(NC(=O)C(NC2CCCc3ccccc32)c2ccccc2)cc1Cl` (stereo not drawn), -0.174; as for `Cc1nn(-c2ccccc2)c(N)c1C1(O)C(=O)N(C(C)C)c2ccccc21` (stereo not drawn), 0.371. Regarding `COc1cccc(N/C=C(\C#N)c2ccc(OCCCF)cc2)c1`, the z-score is 0.135. In turn, `COc1ccc(/C=C(/C(=O)c2ccc(Cl)cc2Cl)n2cncn2)cc1` showed a z-score of 0.0171.

`C=CCCCCCCCCc1nc(=S)[nH][nH]1`: the z-score is 9.76 (active).

`Cc1ccc(Nc2nnc(SC/C(O)=C(\C#N)c3nc4ccccc4[nH]3)s2)c(C)c1` gave a z-score of -0.166. Molecule `CC(C)(C)C1CCC(OCC(O)CN2CCN(c3ccccc3)CC2)CC1` (stereo not drawn) came in with a z-score of -0.235. Molecule `O=C(N/N=C/c1ccco1)c1cc([N+](=O)[O-])cc([N+](=O)[O-])c1` registered a z-score of 0.778. The molecule `O=C1CS/C(=N\c2ccccn2)N1C1CCCCC1` displayed a z-score of -0.393.

The molecule `O=C(CSc1ccc(-c2ccc(F)cc2)nn1)N1CCN(c2ccccc2)CC1` registered a z-score of -0.139. In turn, `CC1Oc2ccccc2C=C1/C=N/NC(=O)c1ccccc1O` (stereo not drawn) came in with a z-score of 0.0521. For the molecule `Cc1ccc(OCC(=O)c2ccc3c(c2)CCCC3)cc1C`, the z-score turned out to be -0.12. In turn, `O=C(Nc1cccc(-c2nc3ccccc3s2)c1)c1cc(-n2cnnc2)ccc1Cl` came in with a z-score of -0.00826.

Molecule `CN1CCc2c(sc(N)c2C(N)=O)C1` yielded a z-score of -0.167. In the case of `Cc1ccc(C2CC2C(=O)NNC(=S)Nc2cccc(Cl)c2)cc1` (stereo not drawn) it was 5.51 (active); in that of `O=C(Cc1nc(=O)c2ccccc2s1)Nc1ccccc1`, -0.368; in that of `CCC(CC)c1nnc(NC(=O)C2COc3ccccc3O2)s1` (stereo not drawn), 3.82 (active). Regarding `Fc1ccc(NC(=S)Nc2cccc(Cl)c2)cc1`, the z-score turned out to be 1.26. As for `O=C1CSC(=Nc2ccccc2)N1`, the figure is -0.108. In turn, `CCN(C(=O)COC(=O)c1cc(NS(=O)(=O)c2ccc(Cl)c([N+](=O)[O-])c2)ccc1O)C1CCCCC1` yielded a z-score of 2. The molecule `CCOC(=O)c1c(C)[nH]c(C(=O)COC(=O)c2ccccc2NC(=O)c2ccco2)c1C` returned a z-score of -0.00749. On to `O=C(Nc1ccc(Oc2ccc3ccccc3c2)cc1)c1ccco1`, for which the z-score is 0.388. In the case of `CCCN(CC1CC1)C(=S)Nc1ccc(Oc2ccccc2)cc1`, the z-score is 3.7 (active).

The molecule `CC(C)OC(=O)C1C2C=CC3(CN(Cc4cccs4)C(=O)C13)O2` (stereo not drawn) came in with a z-score of 0.0334. In the case of `CC(=O)SC(C)CC(=O)NCc1ccccc1` (stereo not drawn) it was -0.123; in that of `O=S(Cc1ccc(Br)cc1)Cc1nnc(SCc2c(Cl)cccc2Cl)n1-c1ccccc1` (stereo not drawn), 0.0461. The molecule `Cn1nc(CC(=O)Nc2cccc3ncccc23)c2ccccc2c1=O` came in with a z-score of 2.01.

Regarding `COCCCNC(=O)c1cccc(NC(=O)c2ccccc2)c1`, the z-score turned out to be -0.13.
